{"source": "PubChem BioAssay AID743279", "about": "(National Center for Advancing Translational Sciences (NCATS), 2014)", "note": "In all, about 360,000 compounds went through this assay and about 17,000 (4.7%) were called active. Roughly 5% stayed inconclusive and do not appear here. For the sample, actives were picked, then their nearest neighbours and some compounds at random. Values without a mark were called inactive. Rule as the data show it: active = activity change below about -50%; inconclusive = mostly about -30% to -49%; inactive = weaker than that. % is scaled to controls: 0 for no effect and ±100 for the full control effect.", "data": [{"test": "qHTS for Inhibitors of Inflammasome Signaling: IL-1-beta AlphaLISA Primary Screen", "conditions": "THP-1 LPS/ATP IL-1B secretion, 16 h; at 57.5 µM, stronger effect = lower value", "method_in_brief": "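Secreted IL-1B measured by AlphaLISA bead assay after 16 h compound exposure of THP-1 cells; compounds (final up to 57.5 uM) added 1 h before LPS (250 ng/mL) and ATP (1.25 mM) stimulation; lower signal means less secretion.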", "values": [{"smiles": "COC(=O)[C@@]1(Cc2ccc(F)cc2)[C@H]2c3cc(C(=O)N4CCCC4)n(C[C@H](O)CO)c3C[C@H]2CN1C(=O)c1ccccc1", "activity change": "-0.432%"}, {"smiles": "COCCn1c(SCC(=O)Nc2ccc(F)cc2F)nc2c(c1=O)SCC2", "activity change": "18.2%"}, {"smiles": "C=CCC[C@H](Cc1ccc(F)cc1)C(=O)OC[C@@H](NC(=O)[C@@H](CC=C)CC(=O)N[C@H](CO)Cc1ccccc1)C(C)(C)C", "activity change": "-29.4%"}, {"smiles": "O=C1CCNCCN1[C@H](CO)Cc1ccccc1", "activity change": "17.5%"}, {"smiles": "CCCc1nc2sc3c(c2c(=O)n1NC(=O)CCCl)CCCC3", "activity change": "-96.6% (active)"}, {"smiles": "COc1ccc(NC(=O)C(C)N2c3cccc4cccc(c34)S2(=O)=O)c(OC)c1", "note": "(stereo not given)", "activity change": "27.8%"}, {"smiles": "CC1=C(C(=O)N2CCOCC2)CC(CC(=O)NCc2cccc3ccccc23)C(=O)N1CCC1=CCCCC1", "note": "(stereo not given)", "activity change": "-8.18%"}, {"smiles": "O=C1CCC(=O)N1CCC(=O)N(C(=O)NC1CCCCC1)C1CCCCC1", "activity change": "-5.97%"}, {"smiles": "CC(C)c1cc(C(=O)NC2CCCCCC2)c2ccccc2n1", "activity change": "0.331%"}, {"smiles": "N/C(=N\\OC(=O)Cc1ccc([N+](=O)[O-])cc1)c1ccccn1", "activity change": "-21.1%"}, {"smiles": "CN1CCN(C(=O)c2ccc(NC(=O)c3ccc(Br)o3)cc2)CC1", "activity change": "4.78%"}, {"smiles": "CC(OC(=O)c1ccc(NC(=O)CC#N)cc1)C(=O)Nc1ccc(S(=O)(=O)N2CCCC2)cc1", "note": "(stereo not given)", "activity change": "-25.9%"}, {"smiles": "COCCNC(=O)C1CCCN(Cc2ccccc2Cl)CC1", "note": "(stereo not given)", "activity change": "21.5%"}, {"smiles": "O=C1[C@@H](c2ccccc2)[C@@H](c2ccccc2)N1c1cccnc1", "activity change": "-68.8% (active)"}, {"smiles": "CC1CCN(C(=S)c2cccc(O)c2)CC1", "activity change": "10.7%"}, {"smiles": "CCOc1ccc(OCc2cccc(C(=O)N(CC)CC)c2)cc1", "activity change": "0%"}, {"smiles": "Cc1nc2ccccc2c(C(=O)O)c1-c1ccccn1", "activity change": "12.8%"}, {"smiles": "COc1cc(C(=O)OCCCN2CCOCC2)cc(OC)c1OC", "activity change": "-2.32%"}, {"smiles": "COc1ccc(Br)cc1/C=N/Nc1ccc(S(=O)(=O)Nc2ccccc2C(=O)O)cc1[N+](=O)[O-]", "activity change": "0%"}, {"smiles": "CC(CC(=O)C1C(C)C=CCC1(C)C)NNC(N)=O", "note": "(stereo not given)", "activity change": "2.93%"}, {"smiles": "CCCSC(=S)NC1CCS(=O)(=O)C1", "note": "(stereo not given)", "activity change": "-105% (active)"}, {"smiles": "COc1cc(CN2CCCN(C)CC2)c([N+](=O)[O-])cc1OC", "activity change": "26.5%"}, {"smiles": "O=C(COC(=O)COc1ccccc1F)Nc1cccc(S(=O)(=O)N2CCCCC2)c1", "activity change": "-4.52%"}, {"smiles": "CCCc1nc2oc3c(=O)[nH]cnc3c2c2c1COC(C)(C)C2", "activity change": "17.7%"}, {"smiles": "CC1=NOC(=O)/C1=C\\c1ccccc1", "activity change": "11.9%"}, {"smiles": "CCOC(=O)Cc1csc(NC(NC(=O)OCC)(C(F)(F)F)C(F)(F)F)n1", "activity change": "2.86%"}, {"smiles": "Nc1ncnc2c1ncn2[C@@H]1O[C@H](C(=O)N2CCSC2)[C@@H](O)[C@H]1O", "activity change": "3.32%"}, {"smiles": "O=C(COC(=O)/C=C/c1ccc2c(c1)OCO2)NC1CCS(=O)(=O)C1", "note": "(stereo not given)", "activity change": "-29.2%"}, {"smiles": "CC(NC(=O)COc1cccnc1[N+](=O)[O-])c1ccc(Cl)cc1Cl", "note": "(stereo not given)", "activity change": "-26%"}, {"smiles": "O=C(Cc1ccc(F)cc1)N1CCN=C1SCc1cccc([N+](=O)[O-])c1", "activity change": "26.2%"}, {"smiles": "O=C1C2C3C=CC(C3)C2C(=O)N1c1ncc([N+](=O)[O-])s1", "note": "(stereo not given)", "activity change": "6.51%"}, {"smiles": "CCN(CC)P(=O)(Nc1ccc(SC(F)F)cc1)c1ccc(N(C)C)cc1NC(=O)c1ccco1", "note": "(stereo not given)", "activity change": "-50.2% (active)"}, {"smiles": "Cc1cccc(C=CC(=O)c2ccc(Cl)cc2)c1", "activity change": "-29.5%"}, {"smiles": "N#Cc1nc(COc2ccc(Cl)cc2)oc1N1CCCC1", "activity change": "-69.8% (active)"}, {"smiles": "O=C(NC1CCCCCC1)c1cccnc1Sc1ccc(Cl)cc1", "activity change": "1.6%"}, {"smiles": "Nc1cc(C(=O)N2CCN(c3ccccc3Cl)CC2)ccc1N1CC2CC(C1)c1cccc(=O)n1C2", "note": "(stereo not given)", "activity change": "14.2%"}, {"smiles": "COCc1cccc(-c2csc(C(O)c3ccc(F)cc3)n2)c1", "note": "(stereo not given)", "activity change": "-9.62%"}, {"smiles": "COCCN(C(=O)c1ccco1)c1nnc(-c2ccc(OC)cc2)s1", "activity change": "-3.55%"}, {"smiles": "S=C(NC1CCCCC1)NN1CCOCC1", "activity change": "31.1%"}, {"smiles": "CCc1ccc2c(c1)NC(=O)C2(C)Cc1ccc(OC(F)(F)F)cc1", "note": "(stereo not given)", "activity change": "-20.9%"}, {"smiles": "CCCN1CCn2c3c(c4cc(Br)ccc42)CCCC31", "note": "(stereo not given)", "activity change": "42.1%"}, {"smiles": "CCOC(=O)N1CCN(C(c2ccnc3ccccc23)c2nnnn2-c2c(C)cccc2C)CC1", "note": "(stereo not given)", "activity change": "-14.1%"}, {"smiles": "COc1ccccc1-n1cnc2cc(NS(=O)(=O)c3ccccc3)ccc21", "activity change": "-2.81%"}, {"smiles": "CC(=O)Oc1ccc(N(C(C)=O)S(=O)(=O)c2ccc3ccccc3c2)cc1Br", "activity change": "-50% (active)"}, {"smiles": "CCOc1ccc(NC(=O)CN(C)C(=O)CSc2ccccc2)cc1OCC", "activity change": "5.24%"}, {"smiles": "CCOCCCNC(=S)Nc1ccc2nc(N3CCN(CC)CC3)cc(C)c2c1", "activity change": "46.7%"}, {"smiles": "CCCc1[nH]nc2c1C(c1ccc(Br)s1)C(C#N)=C(N)O2", "note": "(stereo not given)", "activity change": "-99.8% (active)"}, {"smiles": "O=C1c2cccnc2C(=O)N1Cc1cccs1", "activity change": "21.3%"}, {"smiles": "CCOC(=O)c1c(CN2CCOCC2)n(-c2ccccc2)c2ccc(O)cc12", "activity change": "-54.1% (active)"}, {"smiles": "COC(=O)c1c(NC(=O)COc2ccc(Cl)cc2Cl)sc2c1CC(C)(C)NC2(C)C", "activity change": "-99.6% (active)"}, {"smiles": "C=CC(=O)Nc1ccc(Nc2ccnc(Nc3ccc(N4CCN(C)CC4)cc3)n2)cc1", "activity change": "-83.2% (active)"}, {"smiles": "COc1cc(/C=C/C(=O)N2c3ccccc3Sc3ccc(C(F)(F)F)cc32)cc(OC)c1OC", "activity change": "-1.9%"}, {"smiles": "O=C(NCCc1ccccc1)/C(=C\\c1ccc([N+](=O)[O-])cc1)NC(=O)c1ccccc1", "activity change": "4.21%"}, {"smiles": "CCCc1[nH]nc2c1C(c1ccc(OC)c(Cn3nc(C)c(Br)c3C)c1)C(C#N)=C(N)O2", "note": "(stereo not given)", "activity change": "-67% (active)"}, {"smiles": "CCOc1ccc(S(=O)(=O)N2CCC(C(=O)NCc3ccccn3)CC2)cc1Cl", "activity change": "-5.47%"}, {"smiles": "Cc1nc(N)sc1-c1ccccc1", "activity change": "-26.3%"}, {"smiles": "O=C(O)C(=Cc1ccccc1[N+](=O)[O-])c1ccccc1", "activity change": "12.6%"}, {"smiles": "CN(C(=O)CCN1C(=O)/C(=C/c2ccccc2F)SC1=S)C1CCS(=O)(=O)C1", "note": "(stereo not given)", "activity change": "-99.1% (active)"}, {"smiles": "COc1cccc(CN(C)C(=O)CC[C@H]2O[C@@H](n3cnc4c(NC(=O)c5ccccc5)ncnc43)[C@H](O)[C@@H]2O)c1", "activity change": "-16.9%"}, {"smiles": "CCCNC(=O)c1cc(C2CCCCN2C(=O)OC)on1", "note": "(stereo not given)", "activity change": "0%"}, {"smiles": "CCOC(=O)c1cc2cc3ccccc3cc2oc1=O", "activity change": "-12.5%"}, {"smiles": "CC(=O)Nc1cc(-c2ccccc2F)cn2c(-c3cccc(C(F)(F)F)c3)cnc12", "activity change": "-13.7%"}, {"smiles": "CN(Cc1ccccc1)CC(O)COc1ccc(CNCc2cc3ccccc3s2)cc1", "note": "(stereo not given)", "activity change": "-52.3% (active)"}, {"smiles": "Cc1cccc(N2CCN(c3ccc(NC(=O)/C=C\\C(=O)O)cc3)CC2)c1", "activity change": "-21.2%"}, {"smiles": "COc1cccc2cc(C(=O)N(C)C)c(=O)oc12", "activity change": "-12.7%"}, {"smiles": "CCc1cc(=O)oc2cc(OCC(=O)N3CCCc4ccccc43)ccc12", "activity change": "-60.9% (active)"}, {"smiles": "CS(=O)(=O)N1CCc2nc(-c3ccccc3)sc2C1", "activity change": "54.3%"}, {"smiles": "CC(=O)OC[C@@H]1CN(Cc2ccccc2)C[C@H](n2cnc3c(NCc4ccco4)ncnc32)O1", "activity change": "16.4%"}, {"smiles": "COCCCNC(=O)CSc1nc2ccc(N3CCOCC3)cc2c(=O)n1CCc1ccccc1", "activity change": "-8.48%"}, {"smiles": "CCOc1ccc(/C=N/OCC(=O)NCc2cccs2)cc1", "activity change": "-0.513%"}, {"smiles": "COc1ccc(C(C)(C)C)cc1NC(=O)CN(C)C1=NS(=O)(=O)c2ccccc21", "activity change": "10.7%"}, {"smiles": "COc1cccc(CNC(=O)[C@@H]2CCCN2C(=O)[C@@H]2CCCN2C(=O)c2ccccc2)c1", "activity change": "0%"}, {"smiles": "CC1CCN(c2nc3c(c(=O)[nH]c(=O)n3C)n2CCCc2ccccc2)CC1", "activity change": "14.1%"}, {"smiles": "COC(=O)C[C@H]1C[C@@H]2c3cc(N(C)C)ccc3O[C@@H]2[C@H](CO)O1", "activity change": "13.8%"}, {"smiles": "Cn1c(N)cc(=O)n(C)c1=S", "activity change": "19%"}, {"smiles": "Cc1nn(C)cc1C(=O)c1ccccc1", "activity change": "0%"}, {"smiles": "O=C(NCC1CCCO1)c1ccc2ccccc2n1", "note": "(stereo not given)", "activity change": "3.35%"}, {"smiles": "COc1ccc(NC(=O)CC2SC(N3CCCCC3)=NC2=O)cc1OC", "note": "(stereo not given)", "activity change": "3.71%"}, {"smiles": "CNC[C@H]1OCc2cnnn2CCCC(=O)N([C@H](C)CO)C[C@@H]1C", "activity change": "-6.3%"}, {"smiles": "CC(=O)Nc1ccc(C(=O)Nc2cc(S(=O)(=O)N3CCOCC3)ccc2N2CCOCC2)cc1", "activity change": "-12.6%"}, {"smiles": "Cc1ccc(-c2c(N)nc3ncccn23)cc1", "activity change": "7.85%"}, {"smiles": "Cc1ccc(S(=O)(=O)CCC(=O)Nc2nnc(CC(C)C)s2)cc1", "activity change": "-3.21%"}, {"smiles": "COc1ccc(CC(N)c2csc(NC(=O)NC(c3ccccc3)c3ccccc3)n2)cc1", "note": "(stereo not given)", "activity change": "-61.5% (active)"}, {"smiles": "CN(C(=O)c1cccc(NC(=O)Cc2ccc(NC(=O)C3CCN(C(=O)C4CCCCC4)CC3)cc2)c1)C1CCC1", "activity change": "-1.34%"}, {"smiles": "C[C@H]1COc2cc(N3CCSCC3)ccc2S(=O)(=O)N1", "activity change": "26.2%"}, {"smiles": "COc1ccc2nc(/N=C(\\N)NC(=O)Nc3ccccc3)nc(C)c2c1", "activity change": "-80.5% (active)"}, {"smiles": "O=C(CC(c1ccccc1)c1ccccc1)NCC(O)c1ccc([N+](=O)[O-])cc1", "note": "(stereo not given)", "activity change": "-69.4% (active)"}, {"smiles": "COc1ccc(OC)c(C(=O)c2ccc(C(=O)N3CCN(Cc4csc(C)n4)CC3)cc2)c1", "activity change": "27.4%"}, {"smiles": "N=C1c2ccccc2-c2ccccc21", "activity change": "3.3%"}, {"smiles": "CC1(C(=O)NS(=O)(=O)c2cccs2)CCN1C(=O)Cc1ccc(-c2ccccc2)cc1", "note": "(stereo not given)", "activity change": "5.64%"}]}]}
